# Compounds without any hit were thinned out: in the full panel of roughly 83,000, 20% have a hit.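 The endpoint reported here, percent growth, reads 100 for growth as untreated, 0 for no net growth and -100 for all cells dead.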 Unmarked numbers belong to inactive results. Activity calls are given as the source filed them. Rule for the calls: active = growth percent below 10; inactive = the rest.
# Key:
# Test in all cases: NCI-60 one-dose screen, 48 h (100 = growth as untreated, 0 = no growth, -100 = all killed)
# [1] = tested on: RPMI-8226 leukemia; conditions: 10 µM unless noted
# [2] = tested on: OVCAR-8 ovarian; conditions: 10 µM unless noted
# [3] = tested on: OVCAR-5 ovarian; conditions: 10 µM unless noted
# [4] = tested on: OVCAR-4 ovarian; conditions: 10 µM unless noted
# [5] = tested on: SK-OV-3 ovarian; conditions: 10 µM unless noted
# [6] = tested on: IGROV1 ovarian; conditions: 10 µM unless noted
# [7] = tested on: OVCAR-3 ovarian; conditions: 10 µM unless noted
# [8] = tested on: HS 578T breast; conditions: 10 µM unless noted
# [9] = tested on: NCI/ADR-RES ovarian; conditions: 10 µM unless noted
# [10] = tested on: T-47D breast; conditions: 10 µM unless noted
# [11] = tested on: BT-549 breast; conditions: 10 µM unless noted
# [12] = tested on: MDA-MB-435 melanoma; conditions: 10 µM unless noted
# [13] = tested on: SW-620 colon; conditions: 10 µM unless noted
# [14] = tested on: MCF7 breast; conditions: 10 µM
# [15] = tested on: HCT-116 colon; conditions: 10 µM unless noted
# [16] = tested on: HCC-2998 colon; conditions: 10 µM unless noted
# [17] = tested on: KM12 colon; conditions: 10 µM unless noted
SMILES,growth [1],growth [2],growth [3] [%],growth [4] [%],growth [5] [%],growth [6],growth [7],growth [8],growth [9],growth [10],growth [11] [%],growth [12] [%],growth [13] [%],growth [14],growth [15],growth [16] [%],growth [17] [%]
COc1ccc(C(=O)C2CC2c2ccc(Cl)cc2)cc1 (stereo unspecified),38.4%,78.2%,115,72.2,104,83.7%,74.7%,82.4%,78.9%,80.8%,57.3,95.6,102,103%,77.1%,98.8,68.7
CN(C)c1ccc(N=Cc2ccc(N3CCOCC3)cc2)cc1,47.5%,62.7%,111,19.1,94.7,117%,-4.05% (active),107%,83.1%,94.4%,95.1,74.1,44.2,39%,67.6%,54.2,59.5
CCOC(=O)c1c(C=O)nc2ccccc2c1/C=C/c1ccc(Cl)cc1,85.7%,104%,101,85.6,95.1,80.9%,98.6%,90.6%,103%,86.2%,99.6,101,103,78%,82.4%,110,96.1
COc1cc(NC(=O)CCSc2nc3ccccc3c(=O)n2Cc2ccccc2)cc(OC)c1OC,56.9%,79.3%,91,63.4,99.3,99.4%,88.1%,77.3%,82.1%,78.1%,86,89.9,93.6,84.1%,83.7%,99.6,–
COc1ccc(C)c2sc(N(Cc3cccnc3)C(=O)c3ccc(C#N)cc3)nc12,8.4% (active),-10.5% (active),24.3,14.3,12.6,-14.3% (active),15.1%,-1.42% (active),9.32% (active),-0.727% (active),21.7,10.1,10.8,3.83% (active),13.2%,10.9,–
COc1cccc(/C=C/C(=O)c2c(C)nc3ccccc3c2/C=C/c2ccccc2)c1OC,6.11% (active),21.6%,36.4,46.3,89.8,20.9%,2.68% (active),37.5%,10%,11.2%,29.4,15.1,13.2,13.9%,4.08% (active),41.1,26.6
Cc1ccc(S(=O)c2ccc([N+](=O)[O-])c3nonc23)cc1 (stereo unspecified),91.3%,99.7%,118,101,112,104%,94.5%,96.5%,114%,59.1%,95.4,106,29,92.9%,68.9%,116,109
CCOc1cc2c(cc1OCC)C(c1cc(C)c(O)c(C)c1)NCC2 (stereo unspecified),77.5%,92.2%,97.6,95.9,101,101%,101%,107%,84.4%,91.6%,107,97.5,100,89.1%,94.2%,103,103
CCCCCCC(O)(c1ccc(F)cc1)C(CN1CCOCC1)c1ccccc1 (stereo unspecified),16.9%,33.5%,69.8,31.7,76.7,44%,2.28% (active),51.6%,17.2%,14.3%,61.9,35.8,26.3,20.4%,18.5%,23.3,29
